Screening data from PubChem BioAssay.
Gli-Sufu antag – blocks Gli-Sufu signaling in a luciferase reporter. Sufu-KO-LIGHT fibroblasts, Gli luciferase reporter luminescence. inhibition, % at 5 µM. hit rate 0.74% among 340,000;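 active = inhibition above about 55%, limit read from the data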;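 also: 0% = DMSO-treated cells and 100% = wells with medium but no cells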
697 NFkB inh – lowers PMA/ionomycin-induced NF-kB signal in 697 B cells; 697 B-cell NF-kB luciferase reporter, 16 h; inhibition, % at 4 µM; hit rate 0.33% among 330,000; AID 435022; in the data active = inhibition above about 35%
Beta apoptosis – beta cell apoptosis inhibition. INS-1E cytokine-induced death, ATP luminescence, 48 h; percent of positive-control rescue, neutral wells zero. hit rate 0.8% among 300,000. protection from apoptosis, % (test concentration not listed);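 active = Every replicate reaches about 75%, or at least half do and their mean reaches it too, limit read from the data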;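 also: 0% = cytokine-treated negative control wells and 100% = positive control rescue; higher means more ATP so stronger rescue from cytokine killing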
Jurkat NFkB inh – lowers PMA/ionomycin-induced NF-kB signal in Jurkat cells | PMA/ionomycin-induced NF-kB luciferase reporter, luminescence | inhibition, % at 4 µM | hit rate 0.53% among 330,000 | AID 435003; in the data active = inhibition above about 50%
Jurkat NFkB conf – lowers PMA/ionomycin-induced NF-kB signal in Jurkat cells; shares compounds with Jurkat NFkB inh; Jurkat NF-kB luciferase, 16 h; inhibition, % at 4 µM; hit rate 27% among 2,700; AID 435020;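 active = inhibition reaching about 45% at 4 µM in either replicate, limit read from the data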;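 also: plate controls were PMA/ionomycin stimulated DMSO wells for no effect and unstimulated DMSO wells for full effect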
697 NFkB conf – inhibitors of the PMA/ionomycin-induced NF-kB reporter in 697 B cells, retest; shares compounds with 697 NFkB inh; 697 B-cell NF-kB luciferase, 16 h; inhibition, % at 4 µM; hit rate 35% among 2,000; AID 449746; in the data active = inhibition mostly above about 28%, no sharp cut-off; inactive = mostly below about 22%
* = called active by the depositor; i = inactive; x = not tested or not shown. Compounds with a hit are over-represented: about 1.8% of the library has one in this group of screens.

SMILES	Gli-Sufu antag	697 NFkB inh	Beta apoptosis	Jurkat NFkB inh	Jurkat NFkB conf	697 NFkB conf
CN1CCN(C(=O)C23CCC(C)(C(=O)C2Br)C3(C)C)CC1 (stereo not drawn)	1.9	-11.8	-5.8	12.5	x	x
COC(=O)c1c(-c2cccnc2)csc1NC(=O)c1cc(C)on1	-49.9	-209.9	-1.7	-174.1	-89.5	x
NC1=NC2(CCCCC2)N=C(Nc2ccc(F)cc2F)N1	1.6	3.4	-0.6	4.4	x	x
Cc1ccc(C(=O)O/N=C(\N)Cc2cccs2)c(Cl)c1	-102.9	-253.2	x	-153.4	-82.3	-282.3
COc1cc(SC)ccc1C(=O)Nc1ccc2c(c1)OCCO2	-127.4	-275.6	0.1	-153.8	-108.5	-231.3
Brc1ccc(-c2nnc(-c3ccccc3Br)o2)cc1	-86.2	-308.3	-1.1	-194.2	-94.9	-266.7
O=C(COC(=O)c1ccc2ncsc2c1)Nc1cccc(Cl)c1	-9.2	-0.1	-1.1	-5.0	x	x
Fc1ccc(-c2csc(Nc3ccccn3)n2)c(F)c1	-0.5	-295.2	4.8	-168.1	-119.4	-160.4
COc1ccc(C2=NN3C(C2)c2ccccc2OC32C(=O)N(C)c3ccccc32)cc1 (stereo not drawn)	0.4	-306.0	-1.9	-182.3	-139.2	-246.7
C/C(=N/N=C/c1ccc(N(C)C)cc1)c1ccccc1	-32.6	-273.8	-5.2	-163.4	0.6	-48.5
O=C1CN2C(=Nc3ccc(Br)cc3C2c2ccccc2)CCN1 (stereo not drawn)	-88.9	-13.5	-2.4	2.8	x	x
COc1ccc(C(=O)NN/C(=N/S(=O)(=O)c2ccc(C)cc2)c2ccccc2)cc1	-91.0	-192.0	-5.1	-180.6	-106.7	x
CCOc1ccc2oc(C(=O)Nc3nccs3)c(C)c2c1	-127.7	-258.1	29.3	-173.0	-112.8	-207.3
C(=N\Nc1nc2ccccc2s1)/c1cccs1	22.6	-327.2	-4.4	-136.9	x	-303.8
Cn1cc(/C=C/C(=O)c2ccccc2)c2ccccc21	-75.9	-271.8	x	-170.2	-41.1	-118.4
COc1ccccc1NC(CC(=O)c1ccccc1)C(=O)OCC(=O)c1ccc(Br)cc1 (stereo not drawn)	-18.7	-185.5	3.2	-163.0	-60.0	x
CCOc1ccc(N=C2SCC(=O)N2CC)cc1	3.5	5.4	0.5	-4.4	x	x
O=C(/C=C/Nc1ccc(F)cc1F)c1cccs1	-10.2	-364.2	2.4	-168.2	-37.4	-196.8
CN(C)c1ccc(-c2nnc(-c3ccccc3F)o2)cc1	-68.1	-207.9	-2.8	-173.6	-106.8	x
O=C(/C=C/Nc1ccc(F)cc1F)c1ccc(Br)cc1	-105.5	-255.2	-0.9	-166.9	-30.0	-62.3
O=C(O)c1cccc(COc2ccc3c(c2)CCC3)c1	-173.0	61.5*	-3.2	70.0*	63.9*	45.1*
CCC(=O)Nc1sc(C(=O)Nc2ccccc2F)c(C)c1C(=O)OC	-92.7	-122.0	-0.5	-84.0	x	x
O=C(Nc1nc2cc3c(cc2s1)OCCO3)c1cccs1	-100.8	-474.5	17.6	-183.4	-80.2	-428.5
COc1ccc(-c2cc(-c3ccccc3)no2)cc1	-129.9	-351.1	7.2	-224.1	-145.4	-375.6
CCC(=O)N1CCc2cc(S(=O)(=O)Nc3ccc4c(c3)OCCO4)ccc21	42.6	-23.5	52.1	14.8	x	x
SMILES	Gli-Sufu antag	697 NFkB inh	Beta apoptosis	Jurkat NFkB inh	Jurkat NFkB conf	697 NFkB conf
O=C(N=c1nc2ccccn2s1)c1ccccc1	-93.8	-323.6	13.7	-191.1	-72.2	-303.8
COc1cc(SC)ccc1C(=O)Nc1nc2ccccc2[nH]1	93.2*	92.2*	106.2*	98.6*	97.5*	97.9*
COc1ccccc1C(=O)Nc1nc2ccccc2[nH]1	74.8*	68.7*	92.6*	90.7*	92.8*	66.8*
CC(C)(C)c1ccc(NC(=O)Nc2ccc(F)cc2)cc1	-86.3	-255.0	18.0	-170.0	-171.2	-316.9
O=c1c2ccccc2oc2cc(-c3ccc(CN4CCOCC4)cc3)ccc12	-10.1	-223.4	-7.9	-151.3	-67.0	x
COc1ccc(-c2csc(N3C(=N)SCC3=O)n2)cc1	-121.6	-378.4	0.4	-104.2	x	-312.9
CCn1c(C(Cc2ccccc2)NC(=O)COC)nc2ccccc21 (stereo not drawn)	-11.0	12.4	-3.9	20.9	x	x
O=C(O)c1cccc(COc2ccc(CO)cc2Cl)c1	-140.7	75.4*	-5.7	94.3*	88.8*	59.4*
Cc1cc(C(=O)Nc2sc(C)c(-c3ccc(F)cc3)c2C(N)=O)no1	-72.7	-294.4	-4.0	-191.5	-96.4	-204.1
Cc1ccc2nc(-c3ccc(NC(=O)C(C)Sc4nncs4)cc3)sc2c1 (stereo not drawn)	-104.8	-162.6	-4.4	-167.2	-36.4	x
O=C(Nc1ccc2ccccc2c1)c1ccc(Cl)cc1Cl	-123.0	-346.7	-9.1	-223.7	-153.4	-376.6
C#CC[N+]1(CC#Cc2ccccc2)CCCCC1	11.4	4.0	-0.7	-7.3	x	x
COc1ccccc1C(=O)Nc1nc2cc3c(cc2s1)OCCO3	-112.1	-194.5	21.6	-160.4	-98.0	x
CCCCCNC(=O)c1ccc2c(=O)n(CC3CCCO3)c(=O)[nH]c2c1 (stereo not drawn)	9.3	103.6*	-0.8	98.8*	43.7	60.2*
Clc1ccc(-c2cn3ccccc3n2)cc1	-68.7	-290.0	8.6	-176.8	-114.5	-247.5
O=C1CCCc2nc3c(cc21)C(O)Oc1c-3ccc2ccccc12 (stereo not drawn)	-77.4	-207.7	0.0	-156.0	-66.2	x
Cc1nn(C(C)(C)C)c(C)c1/C=N/OC(=O)Nc1ccc(Cl)cc1	91.8*	52.1*	-2.9	74.9*	95.1*	62.9*
COc1ccc(C(=O)/C(C#N)=N/Nc2ccc([N+](=O)[O-])cc2)cc1	68.9*	53.3*	107.1*	60.3*	59.0*	11.3
COc1ccc2c(c1)C=C(CN1CCC(CO)(CCc3ccccc3)CC1)CO2	20.7	18.7	-3.6	-10.9	x	x
Cc1ccc(S(=O)(=O)N2CCCC2CNC(=O)C(=O)Nc2ccccc2)cc1 (stereo not drawn)	-10.2	-10.2	2.3	15.5	x	x
CCOc1ccc(-n2c(-c3ccc(OC)cc3)c[n+]3c2CCCCC3)cc1	87.2*	56.8*	96.6*	73.0*	58.2*	65.0*
c1ccc(-c2csc(Nc3ccccn3)n2)cc1	-50.7	-268.2	3.3	-158.6	-74.1	-252.9
CCOc1ccc2nc(NC(=S)N(C)C)sc2c1	-19.2	-395.3	37.1	-201.3	-79.0	-246.3
CCOc1cc(C(=O)NC(=S)Nn2cnnc2)cc(OCC)c1OCC	-5.2	10.8	3.6	5.8	x	x
COC(=O)/C(=C1/Oc2cc(C)oc(=O)c2S1)C(F)(F)F	33.9	-324.5	-6.4	69.2*	10.8	-197.5
SMILES	Gli-Sufu antag	697 NFkB inh	Beta apoptosis	Jurkat NFkB inh	Jurkat NFkB conf	697 NFkB conf
Cc1ccc(SCc2nc(-c3ccncc3)no2)cc1	-14.3	-22.6	-3.6	-11.9	x	x
Cc1nnc2ccc(N3CCN(c4cccc(C(F)(F)F)c4)CC3)nn12	7.3	-51.5	6.4	-12.7	x	x
COc1ccc(-c2cn3ccc4ccccc4c3n2)cc1	-126.3	-334.1	4.1	-196.3	-92.8	-226.9
O=[N+]([O-])c1cccc(CNC2CCCCCC2)c1	12.8	8.9	-7.6	14.9	x	x
CCc1cc2c(=O)c(-c3ccc4c(c3)OCCO4)coc2cc1OC(=O)c1ccco1	-121.0	-360.3	x	-222.7	-128.9	-406.9
CC1CCN(c2nc3ccc(C(=O)O)cc3s2)CC1	-163.6	51.5*	2.4	82.6*	77.5*	42.1*
Brc1ccccc1-c1nc(-c2ccccc2)no1	x	-303.3	11.0	-153.4	-97.8	-329.3
CCn1c(C)nc2cc(-c3nc4n(n3)Cc3ccccc3-4)ccc21	87.5*	69.9*	71.4	90.6*	90.7*	73.6*
